# In ChEMBL document CHEMBL2218924, “A broad activity screen in support of a chemogenomic map for kinase signalling research and drug discovery” (Biochem J, 2013):
# What was measured:
# [1] = target: Protein kinase C eta type (Homo sapiens) (UniProt P24723); conditions: at 1 µM
# [2] = target: Protein kinase C eta type (Homo sapiens) (UniProt P24723); conditions: at 10 µM
# [3] = target: Protein kinase C theta type (Homo sapiens) (UniProt Q04759); conditions: at 1 µM
# [4] = target: Protein kinase C theta type (Homo sapiens) (UniProt Q04759); conditions: at 10 µM
# [5] = target: T1, Protein kinase C iota type (Homo sapiens) (UniProt P41743); conditions: at 1 µM
# T1 sequence (whole entry): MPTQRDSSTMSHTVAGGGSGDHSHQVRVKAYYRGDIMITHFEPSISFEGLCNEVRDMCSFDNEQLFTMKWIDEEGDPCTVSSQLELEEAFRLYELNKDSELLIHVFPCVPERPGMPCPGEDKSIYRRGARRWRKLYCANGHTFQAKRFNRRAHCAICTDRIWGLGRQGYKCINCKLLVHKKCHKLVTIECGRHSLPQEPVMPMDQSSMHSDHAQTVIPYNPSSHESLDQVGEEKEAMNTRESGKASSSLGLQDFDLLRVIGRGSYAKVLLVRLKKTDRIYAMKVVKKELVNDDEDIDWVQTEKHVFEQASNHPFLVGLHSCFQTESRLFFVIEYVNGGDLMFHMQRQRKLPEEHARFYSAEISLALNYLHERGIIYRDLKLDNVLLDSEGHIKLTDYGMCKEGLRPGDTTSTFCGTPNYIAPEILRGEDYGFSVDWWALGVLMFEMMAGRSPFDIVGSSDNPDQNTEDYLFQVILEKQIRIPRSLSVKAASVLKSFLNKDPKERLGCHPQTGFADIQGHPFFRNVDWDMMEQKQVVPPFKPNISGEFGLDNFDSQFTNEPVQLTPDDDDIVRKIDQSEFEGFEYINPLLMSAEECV
# [6] = target: T1, Protein kinase C iota type (Homo sapiens); conditions: at 10 µM
# [7] = target: T2, Serine/threonine-protein kinase D1 (Homo sapiens) (UniProt Q15139); conditions: at 1 µM
# T2 sequence (whole entry): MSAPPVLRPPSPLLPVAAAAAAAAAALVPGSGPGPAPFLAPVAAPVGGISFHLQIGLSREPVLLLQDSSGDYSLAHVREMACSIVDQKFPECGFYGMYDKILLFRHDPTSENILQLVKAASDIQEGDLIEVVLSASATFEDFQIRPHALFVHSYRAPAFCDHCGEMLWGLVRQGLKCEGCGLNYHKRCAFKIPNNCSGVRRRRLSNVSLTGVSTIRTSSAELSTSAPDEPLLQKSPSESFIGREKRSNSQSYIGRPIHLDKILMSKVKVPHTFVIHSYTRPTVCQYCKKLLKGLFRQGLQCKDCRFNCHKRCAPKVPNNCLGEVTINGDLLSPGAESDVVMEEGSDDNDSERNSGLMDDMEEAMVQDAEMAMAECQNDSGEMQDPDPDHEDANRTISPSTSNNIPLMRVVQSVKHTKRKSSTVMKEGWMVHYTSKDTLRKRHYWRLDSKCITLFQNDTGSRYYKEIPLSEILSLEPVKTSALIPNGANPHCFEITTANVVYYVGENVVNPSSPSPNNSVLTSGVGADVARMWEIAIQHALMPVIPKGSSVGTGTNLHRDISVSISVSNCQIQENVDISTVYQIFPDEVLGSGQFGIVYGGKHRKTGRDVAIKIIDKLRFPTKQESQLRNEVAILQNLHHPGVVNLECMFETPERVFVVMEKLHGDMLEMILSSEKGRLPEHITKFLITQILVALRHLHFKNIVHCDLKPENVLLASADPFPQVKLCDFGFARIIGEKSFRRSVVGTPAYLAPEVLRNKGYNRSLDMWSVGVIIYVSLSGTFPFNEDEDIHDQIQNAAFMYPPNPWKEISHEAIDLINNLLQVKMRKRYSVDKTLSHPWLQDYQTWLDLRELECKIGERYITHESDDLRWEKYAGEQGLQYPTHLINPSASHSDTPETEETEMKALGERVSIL
# [8] = target: T2, Serine/threonine-protein kinase D1 (Homo sapiens); conditions: at 10 µM
# [9] = target: T3, Serine/threonine-protein kinase D2 (Homo sapiens) (UniProt Q9BZL6); conditions: at 1 µM
# T3 sequence (whole entry): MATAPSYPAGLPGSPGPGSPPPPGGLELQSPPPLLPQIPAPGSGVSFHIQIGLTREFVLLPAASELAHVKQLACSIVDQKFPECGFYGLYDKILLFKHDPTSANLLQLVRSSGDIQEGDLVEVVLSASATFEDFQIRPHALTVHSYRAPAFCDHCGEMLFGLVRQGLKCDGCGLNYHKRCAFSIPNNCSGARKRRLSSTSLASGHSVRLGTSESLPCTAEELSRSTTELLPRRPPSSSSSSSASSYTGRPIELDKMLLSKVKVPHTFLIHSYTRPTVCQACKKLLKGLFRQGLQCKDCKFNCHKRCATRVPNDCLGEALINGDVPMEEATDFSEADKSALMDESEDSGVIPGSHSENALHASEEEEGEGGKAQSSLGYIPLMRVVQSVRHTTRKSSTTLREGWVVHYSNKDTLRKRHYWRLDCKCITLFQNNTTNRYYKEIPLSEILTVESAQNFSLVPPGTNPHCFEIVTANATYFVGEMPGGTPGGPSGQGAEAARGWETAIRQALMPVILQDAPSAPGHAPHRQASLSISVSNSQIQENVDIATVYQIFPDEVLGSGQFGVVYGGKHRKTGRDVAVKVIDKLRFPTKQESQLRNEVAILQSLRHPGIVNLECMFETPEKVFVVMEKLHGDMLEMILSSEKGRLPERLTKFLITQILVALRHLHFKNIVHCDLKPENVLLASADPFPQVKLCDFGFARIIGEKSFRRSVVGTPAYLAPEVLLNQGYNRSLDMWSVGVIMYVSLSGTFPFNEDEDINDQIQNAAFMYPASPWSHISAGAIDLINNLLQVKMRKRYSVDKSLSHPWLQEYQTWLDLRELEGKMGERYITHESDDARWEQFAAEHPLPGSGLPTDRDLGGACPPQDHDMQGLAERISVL
# [10] = target: T3, Serine/threonine-protein kinase D2 (Homo sapiens); conditions: at 10 µM
# [11] = target: T4, cGMP-dependent protein kinase 1 (Homo sapiens) (UniProt Q13976); conditions: at 1 µM
# T4 sequence (whole entry): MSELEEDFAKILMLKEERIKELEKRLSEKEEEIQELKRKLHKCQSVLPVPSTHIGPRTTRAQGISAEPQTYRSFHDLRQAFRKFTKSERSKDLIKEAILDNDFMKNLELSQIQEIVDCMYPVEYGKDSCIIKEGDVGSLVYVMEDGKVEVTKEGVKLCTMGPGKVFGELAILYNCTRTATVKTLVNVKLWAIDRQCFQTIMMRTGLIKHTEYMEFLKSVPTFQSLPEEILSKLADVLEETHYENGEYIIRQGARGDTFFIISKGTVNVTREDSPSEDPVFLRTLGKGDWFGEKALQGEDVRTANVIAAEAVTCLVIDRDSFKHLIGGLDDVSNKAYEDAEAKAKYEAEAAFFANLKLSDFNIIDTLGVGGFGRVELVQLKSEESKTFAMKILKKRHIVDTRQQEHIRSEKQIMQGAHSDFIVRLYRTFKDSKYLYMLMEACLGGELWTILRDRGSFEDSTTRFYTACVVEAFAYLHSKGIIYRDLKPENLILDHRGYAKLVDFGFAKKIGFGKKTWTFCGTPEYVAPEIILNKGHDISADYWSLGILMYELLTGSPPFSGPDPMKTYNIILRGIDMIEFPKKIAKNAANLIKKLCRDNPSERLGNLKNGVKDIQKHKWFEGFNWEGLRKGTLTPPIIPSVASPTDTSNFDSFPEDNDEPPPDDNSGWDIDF
# [12] = target: T4, cGMP-dependent protein kinase 1 (Homo sapiens); conditions: at 10 µM
# [13] = target: T4, cGMP-dependent protein kinase 1 (Homo sapiens); conditions: at 1 µM; remark: listed apart in the source
# [14] = target: T4, cGMP-dependent protein kinase 1 (Homo sapiens); conditions: at 10 µM; remark: listed apart in the source
# [15] = target: T5, MAP kinase-activated protein kinase 5 (Homo sapiens) (UniProt Q8IW41); conditions: at 1 µM
# T5 sequence (whole entry): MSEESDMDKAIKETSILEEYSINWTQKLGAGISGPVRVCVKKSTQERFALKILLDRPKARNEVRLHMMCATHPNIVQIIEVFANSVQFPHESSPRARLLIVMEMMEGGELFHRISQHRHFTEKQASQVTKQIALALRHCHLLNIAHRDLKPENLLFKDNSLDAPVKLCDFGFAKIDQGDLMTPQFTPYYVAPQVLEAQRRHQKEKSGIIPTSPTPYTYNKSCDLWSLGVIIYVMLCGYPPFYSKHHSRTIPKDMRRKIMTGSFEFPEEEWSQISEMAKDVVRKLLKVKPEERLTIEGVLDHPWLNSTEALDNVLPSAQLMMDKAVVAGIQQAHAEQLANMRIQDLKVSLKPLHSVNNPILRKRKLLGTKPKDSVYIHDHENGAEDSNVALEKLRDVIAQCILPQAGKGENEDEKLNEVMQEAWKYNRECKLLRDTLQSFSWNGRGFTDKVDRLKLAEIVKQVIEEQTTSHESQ
# [16] = target: T5, MAP kinase-activated protein kinase 5 (Homo sapiens); conditions: at 10 µM
# [17] = target: Serine/threonine-protein kinase N2 (Homo sapiens) (UniProt Q16513); conditions: at 1 µM
# Chain of Serine/threonine-protein kinase N2 (Homo sapiens) (Q16513 whole entry, looked up): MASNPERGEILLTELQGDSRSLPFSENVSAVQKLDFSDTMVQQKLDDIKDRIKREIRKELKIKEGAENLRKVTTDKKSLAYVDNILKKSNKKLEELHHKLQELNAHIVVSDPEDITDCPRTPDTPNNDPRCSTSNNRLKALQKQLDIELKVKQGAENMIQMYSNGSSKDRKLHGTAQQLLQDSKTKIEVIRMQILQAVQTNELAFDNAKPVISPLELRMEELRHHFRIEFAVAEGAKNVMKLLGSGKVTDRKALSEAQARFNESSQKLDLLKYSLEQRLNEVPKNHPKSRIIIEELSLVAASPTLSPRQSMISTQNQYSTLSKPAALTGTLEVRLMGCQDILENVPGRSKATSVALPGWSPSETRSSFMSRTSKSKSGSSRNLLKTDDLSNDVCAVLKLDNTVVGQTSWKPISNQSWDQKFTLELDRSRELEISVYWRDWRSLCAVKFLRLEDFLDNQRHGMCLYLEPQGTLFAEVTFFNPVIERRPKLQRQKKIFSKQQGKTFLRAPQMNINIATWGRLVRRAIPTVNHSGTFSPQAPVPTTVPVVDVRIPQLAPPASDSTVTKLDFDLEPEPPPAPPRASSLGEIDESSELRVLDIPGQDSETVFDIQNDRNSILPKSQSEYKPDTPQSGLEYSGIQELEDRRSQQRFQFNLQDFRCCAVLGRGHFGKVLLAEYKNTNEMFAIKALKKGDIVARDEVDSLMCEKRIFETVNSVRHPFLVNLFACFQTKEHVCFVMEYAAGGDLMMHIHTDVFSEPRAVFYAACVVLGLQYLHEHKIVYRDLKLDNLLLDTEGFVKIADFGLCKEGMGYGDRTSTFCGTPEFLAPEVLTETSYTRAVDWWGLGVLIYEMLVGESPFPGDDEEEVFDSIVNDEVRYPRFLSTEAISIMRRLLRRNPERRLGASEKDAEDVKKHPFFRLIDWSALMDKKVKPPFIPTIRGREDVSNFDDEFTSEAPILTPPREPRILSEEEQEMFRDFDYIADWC
# [18] = target: Serine/threonine-protein kinase N2 (Homo sapiens) (UniProt Q16513); conditions: at 10 µM
# [19] = target: Tyrosine-protein kinase FRK (Homo sapiens) (UniProt P42685); conditions: at 1 µM
# Chain of Tyrosine-protein kinase FRK (Homo sapiens) (P42685 whole entry): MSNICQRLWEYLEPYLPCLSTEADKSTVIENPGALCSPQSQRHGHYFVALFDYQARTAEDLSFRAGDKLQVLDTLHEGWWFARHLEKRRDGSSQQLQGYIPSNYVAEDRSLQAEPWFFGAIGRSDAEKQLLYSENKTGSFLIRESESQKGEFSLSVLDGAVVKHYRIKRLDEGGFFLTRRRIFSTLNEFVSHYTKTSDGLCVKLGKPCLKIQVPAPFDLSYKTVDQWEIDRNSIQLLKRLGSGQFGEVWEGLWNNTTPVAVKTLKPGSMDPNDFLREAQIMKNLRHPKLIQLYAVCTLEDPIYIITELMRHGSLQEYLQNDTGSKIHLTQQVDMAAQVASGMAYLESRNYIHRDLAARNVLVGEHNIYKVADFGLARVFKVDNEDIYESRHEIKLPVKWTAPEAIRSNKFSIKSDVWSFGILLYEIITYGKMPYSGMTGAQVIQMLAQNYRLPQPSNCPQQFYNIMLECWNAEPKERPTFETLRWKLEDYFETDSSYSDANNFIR
# [20] = target: Tyrosine-protein kinase FRK (Homo sapiens) (UniProt P42685); conditions: at 10 µM
# Chain of Protein kinase C theta type (Homo sapiens) (Q04759 whole entry, looked up): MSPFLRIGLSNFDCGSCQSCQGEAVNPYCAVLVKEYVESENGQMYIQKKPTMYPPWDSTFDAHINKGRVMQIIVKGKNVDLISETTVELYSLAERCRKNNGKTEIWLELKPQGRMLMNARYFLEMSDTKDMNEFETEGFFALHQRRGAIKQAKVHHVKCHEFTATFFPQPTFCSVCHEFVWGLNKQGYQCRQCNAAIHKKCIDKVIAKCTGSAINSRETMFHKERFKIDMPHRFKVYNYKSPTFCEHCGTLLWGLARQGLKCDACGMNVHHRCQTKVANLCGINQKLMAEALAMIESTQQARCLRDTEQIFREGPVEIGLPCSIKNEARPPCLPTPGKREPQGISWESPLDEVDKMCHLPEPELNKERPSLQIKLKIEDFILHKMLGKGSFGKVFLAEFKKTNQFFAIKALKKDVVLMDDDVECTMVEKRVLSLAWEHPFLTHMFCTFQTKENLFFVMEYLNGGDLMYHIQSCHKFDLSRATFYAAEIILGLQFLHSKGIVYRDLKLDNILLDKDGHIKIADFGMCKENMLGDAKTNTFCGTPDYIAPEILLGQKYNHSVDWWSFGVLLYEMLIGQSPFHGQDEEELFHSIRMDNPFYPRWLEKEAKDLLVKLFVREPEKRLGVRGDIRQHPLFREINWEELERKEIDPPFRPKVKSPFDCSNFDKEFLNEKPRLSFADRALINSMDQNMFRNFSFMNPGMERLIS
# Chain of Protein kinase C eta type (Homo sapiens) (P24723 whole entry): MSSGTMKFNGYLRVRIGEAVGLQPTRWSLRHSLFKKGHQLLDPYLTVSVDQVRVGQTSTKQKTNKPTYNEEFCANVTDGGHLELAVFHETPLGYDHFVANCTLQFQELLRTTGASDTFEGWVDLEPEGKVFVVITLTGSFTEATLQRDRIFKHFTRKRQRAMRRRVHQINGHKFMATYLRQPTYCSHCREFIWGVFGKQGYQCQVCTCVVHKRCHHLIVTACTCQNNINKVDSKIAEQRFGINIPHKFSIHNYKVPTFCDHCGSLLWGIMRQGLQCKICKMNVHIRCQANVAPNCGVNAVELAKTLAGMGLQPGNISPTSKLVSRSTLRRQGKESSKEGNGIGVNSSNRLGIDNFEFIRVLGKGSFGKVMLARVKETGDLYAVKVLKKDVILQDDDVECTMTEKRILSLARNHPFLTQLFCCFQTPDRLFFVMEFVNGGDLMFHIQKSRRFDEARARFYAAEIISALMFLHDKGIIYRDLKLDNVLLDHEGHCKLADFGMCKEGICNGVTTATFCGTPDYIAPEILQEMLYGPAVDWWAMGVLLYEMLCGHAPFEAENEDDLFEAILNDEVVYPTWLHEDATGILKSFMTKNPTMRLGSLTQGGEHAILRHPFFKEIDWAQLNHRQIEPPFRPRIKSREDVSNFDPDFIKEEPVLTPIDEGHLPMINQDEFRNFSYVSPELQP
SMILES,residual activity [1],residual activity [2],residual activity [3],residual activity [4],residual activity [5],residual activity [6],residual activity [7],residual activity [8],residual activity [9],residual activity [10],residual activity [11],residual activity [12],residual activity [13],residual activity [14],residual activity [15],residual activity [16],residual activity [17],residual activity [18],residual activity [19],residual activity [20]
Cc1nc2cc3nc(-c4cccs4)cnc3cc2n1C,107%,111%,110%,110%,97% (inactive),99%,94%,95%,96%,105%,117%,96%,99%,103%,81%,56%,97%,100%,99%,76%
Oc1n[nH]c2nnc(-c3c(-c4ccccc4)nn4ccccc34)cc12,78%,89%,81%,75%,104% (inactive),103%,89%,71%,104%,98%,99%,100%,89%,78%,115%,112%,86%,86%,88%,92%
NC(=O)c1ccc2[nH]c(-c3ccc(Oc4ccc(Cl)cc4)cc3)nc2c1,86%,80%,85%,105%,107% (inactive),96%,109%,79%,99%,84%,99%,105%,105%,77%,91%,67%,101%,90%,94%,106%
